The values that follow come from PubChem BioAssay (Tox21).

Where “and” joins values, the source holds several entries; their conditions need not be identical. Equal values may be shown once. Inconclusive results are not listed. Where a call stands in place of a potency, no number is given. A number with no mark means an inactive call. Calls of active or inactive are those of the source. The call rests on the fitted dose curve; in most records, active means well fitted cell-killing curve with a large enough effect in the repeat runs; inconclusive means weak or mixed curves, or effect the other way; inactive means no such curve, though single readings can be large or run the other way.
Potency means the concentration at half of the fitted maximal effect.

A short description of the experiment: qHTS assay for small molecule activators of the heat shock response signaling pathway - cell viability counter screen (AID 743209). Further: nearly all actives have a fitted effect of over 50% in size. To be noted: HSE-bla HeLa viability, CellTiter-Glo luminescence, 5 h; series mostly up to 62.6 µM. From the text: U.S. Tox21 Program National Center for Advancing Translational Sciences [NCATS] NIH Chemical Genomics Center [NCGC] U.S. Environmental Protection Agency [EPA] National Institutes of Environmental Health Sciences [NIEHS] National Toxicology Program [NTP] U.S. Food and Drug Administration [FDA] Tox21 Assay Overview: Various chemicals, environmental and physiological stress conditions may lead to the activation of heat shock response/ unfolded protein response (HSR/UPR). There are three heat shock transcription factors (HSFs) (HSF-1, -2, and -4) mediating transcriptional regulation of the human HSR. To identify the compounds that activate HSR signaling, HSE-bla HeLa cell line (Invitrogen, Carlsbad, CA, USA) containing a beta-lactamase reporter gene under the control of the heat shock response elements was used to screen Tox21 10K compound library. The cytotoxicity of the Tox21 compound library against the HSE-bla HeLa cell line was tested in parallel by measuring the cell viability using CellTiter-Glo assay (Promega, Madison, WI) in the same wells.
Tox21 Assay Protocol Summary: The CellSensor HSE-bla HeLa cells (Invitrogen, Carlsbad, CA, USA) were dispensed at 1500 cells/6uL/well into 1536-well black wall/clear bottom plates using a Multidrop combi (Thermo Fisher Scientific, Waltham, MA) dispenser. After the assay plates were incubated at 37 C and 5% CO2 overnight, 23 nL of compounds dissolved in DMSO, positive controls or DMSO only was transferred to the assay plate by a Pintool station (Kalypsys, San Diego, CA). The plates were incubated at 37 C for 5 h. After 1 uL of LiveBLAzerTM B/G FRET substrate was added using a Flying Reagent Dispenser (FRD, Beckman Coulter, Indianapolis, IN, USA), the plates were incubated at room temperature for 2.5 h, and fluorescence intensity was measured by an Envision plate reader (PerkinElmer, Shelton, CT). For cell viability readout that measures cytotoxicity, 3 ul/well of CellTiter-Glo reagent was added into the assay plates using a FRD. After 30 min incubation at room temperature, the luminescence intensity in the plates was measured using a ViewLux (PerkinElmer) plate reader.
`N#Cc1ccc(N(CC(N)=O)CC(F)(F)F)cc1C(F)(F)F`: the Potency entry is “inactive”.
Turning to `Cc1ccn2nc(S(=O)(=O)Nc3c(F)cccc3F)nc2n1`, the Potency result was “inactive”.
`Clc1ccc(C(Cl)(Cl)Cl)cc1Cl`: the Potency result was “inactive”.
`[O]=[Cr][O][Cr]=[O]`: the Potency result was “inactive”.
Still for that read-out and setting: the value for `[Cl-].[Cl-].[Sn+2]` was “inactive”.
Take `COC(=O)N(OC)c1ccccc1COc1ccn(-c2ccc(Cl)cc2)n1`: the Potency result is “inactive”.
Regarding `Cc1cc2c3c(c1)C(c1ccccc1)=N[C@@H](NC(=O)c1ccncc1)C(=O)N3CC2`, the Potency result is “inactive”.
In the case of `O=C(Nc1ccc(F)cc1F)c1cccnc1Oc1cccc(C(F)(F)F)c1`, the Potency result was “inactive”.
As for `CSC(=O)c1c(C(F)F)nc(C(F)(F)F)c(C(=O)SC)c1CC(C)C`, the Potency result was “inactive”.
As for `[O]=[Cr](=[O])([OH])[O][Cr](=[O])(=[O])[OH]`, the Potency is 39.3 µM (active) and 43.6 µM (active).
In the case of `CC(=O)C(Cl)C(=O)N(C)C` (stereo not given), the Potency entry is “inactive”.
Take `CC(O)C(=O)[O][Hg][c]1ccccc1` (stereo not given): the Potency is 1.95 µM (active).
For the compound `CN=C=O`, the Potency result was “inactive”.
As to `NC(=O)C(Cl)Cl`, the Potency result was “inactive”.
Consider `CO/N=C(\C(=O)OC)c1ccccc1CO/N=C(\C)c1cccc(C(F)(F)F)c1`, for which the Potency result was “inactive”.
For `O=C(Cl)c1ccccc1F`, the Potency result was “inactive”.
The same measure, in the same setting: the value for `CCN(CC)C(=O)N[C@@H]1C=C2c3cccc4[nH]cc(c34)C[C@@H]2N(C)C1` was “inactive”; that for `O=C1C(Cl)=C(Cl)C(=O)C(Cl)=C1Cl` was “inactive”; that for `CSC1=N[C@@](C)(c2ccccc2)C(=O)N1Nc1ccccc1` was “inactive”.
As to `CCCCON=O`, the Potency entry was “inactive”.
Consider `[O-][Cl+3]([O-])([O-])O`, for which the Potency result is “inactive”.
For the compound `O=[N+]([O-])c1cc(C(F)(F)F)c(Cl)c([N+](=O)[O-])c1Nc1ncc(C(F)(F)F)cc1Cl`, the Potency was 6.16 µM (active).
In the case of `CC(Cc1ccc(OCC(=O)O)cc1)NCC(O)c1csc(C(F)(F)F)n1` (stereo not given), the Potency entry is “inactive”.
As for `CSSC`, the Potency entry was “inactive”.
Regarding `COP(=O)(OC)Oc1ccc([N+](=O)[O-])cc1`, the Potency entry was “inactive”.
As to `CC(C)Br`, the Potency result is “inactive”.
The same measure, in the same setting: the value for `O.O.O.O=C([O-])[C@H]([O-])[C@@H]([O-])C(=O)[O-].O=C([O-])[C@H]([O-])[C@@H]([O-])C(=O)[O-].[K+].[K+].[Sb+3].[Sb+3]` was “inactive”; that for `[C-]1=CC=CC1.[Cl][Zr+2][Cl].c1cc[cH-]c1` was “inactive”; that for `C[C@]12Cc3cn[nH]c3C[C@@H]1CC[C@@H]1[C@@H]2CC[C@@]2(C)[C@H]1CC[C@]2(C)O` was “inactive”.
Regarding `O=[N+]([O-])c1ccc(CCl)cc1`, the Potency result was “inactive”.
For the compound `Clc1c(Cl)c(Cl)c(Cl)c(Cl)c1Cl`, the activity change, negative = cytotoxicity is -0.0057% [at 5.95 µM].
`C[C@H]1[C@H](c2ccc(Cl)cc2)SC(=O)N1C(=O)NC1CCCCC1`: the Potency result is “inactive”.
As to `CCc1cccc(C)c1N(C(=O)CCl)[C@@H](C)COC`, the Potency entry is “inactive”.
For the compound `O=C(N[C@@H]1N=C(c2ccccc2F)c2cccc3c2N(CC3)C1=O)c1cc2ccccc2[nH]1`, the Potency entry is “inactive”.
Take `COC(=O)/C=C(\C)OP(=O)(OC)OC`: the Potency result is “inactive”.
For the compound `Nc1nc(N)nc(Cl)n1`, the Potency result was “inactive”.
For the compound `c1ccc2nc(N3CCNCC3)ccc2c1`, the Potency result was “inactive”.
The same measure, in the same setting: the value for `CNC(=O)Oc1cc(C)cc(C(C)C)c1` was “inactive”.
As to `OCC(Br)CBr` (stereo not given), the Potency entry is “inactive”.
The same measure, in the same setting: the value for `ClCBr` was “inactive”.
